Source: PubChem BioAssay AID1645855 (Buhrlage Lab, Dana-Farber Cancer Institute and Novartis …, 2021)
Hit rate of the full screen: of about 47,000 compounds, about 3,100 (6.6%) were called active. What follows is part of a selection rich in actives, with near analogues and random picks from the rest. Values without a mark were called inactive. Cut-off read from the data, not from the text of the source: active = inhibition above about 30%; inactive = the rest.

Each compound was assayed against Ubiquitin carboxyl-terminal hydrolase 17-like protein 5 (Homo sapiens) (UniProt A8MUK1) (assay: blocks human USP17 ubiquitin-rhodamine cleavage (AID 1645855)). Settings: purified USP17, Ub-rhodamine cleavage fluorescence, 3 h; at 50 µM; stronger effect = higher value.
Chain of Ubiquitin carboxyl-terminal hydrolase 17-like protein 5 (Homo sapiens) (A8MUK1 whole entry, looked up): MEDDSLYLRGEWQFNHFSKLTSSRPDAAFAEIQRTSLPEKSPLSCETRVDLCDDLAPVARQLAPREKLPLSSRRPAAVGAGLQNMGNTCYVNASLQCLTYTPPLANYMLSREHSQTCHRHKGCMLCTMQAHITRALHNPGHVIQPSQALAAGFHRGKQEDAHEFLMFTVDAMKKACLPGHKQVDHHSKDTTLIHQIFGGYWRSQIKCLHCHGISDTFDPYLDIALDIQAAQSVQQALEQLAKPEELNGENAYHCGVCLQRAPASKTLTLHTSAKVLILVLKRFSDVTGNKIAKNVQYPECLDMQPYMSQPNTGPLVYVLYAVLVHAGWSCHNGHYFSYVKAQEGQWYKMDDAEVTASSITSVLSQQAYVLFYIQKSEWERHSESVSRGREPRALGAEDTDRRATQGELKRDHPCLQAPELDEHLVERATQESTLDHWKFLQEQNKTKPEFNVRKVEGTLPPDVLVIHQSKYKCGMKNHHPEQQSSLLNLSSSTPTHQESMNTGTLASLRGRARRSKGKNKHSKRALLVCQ

| Structure (SMILES) | inhibition |
| --- | --- |
| COc1ccc(-c2cc(C(=O)Nc3sccc3C(N)=O)c3ccccc3n2)cc1 | -139% |
| N#Cc1ccc(-c2csc(COc3ccccc3Cl)n2)cc1 | 35% (active) |
| CCCc1cc(=O)oc2cc(OC(=O)C3CCN(C(=O)c4ccc(Cl)cc4)CC3)ccc12 | 10.2% |
| Cc1nn(-c2ccccc2)c(C)c1S(=O)(=O)Nc1ccccc1C(N)=O | 7.84% |
| CC(NC(=O)CN1C(=O)C2CCCN2C(=O)c2ccc(F)cc21)c1ccccc1 (centres undefined) | -12.4% |
| Cc1cccc(NC(=O)Cn2c(C)ncc(C(=O)NC3CCCC3)c2=O)c1C | 2.77% |
| COc1ccc(N2CCN(Cc3cc(=O)oc4cc(O)ccc34)CC2)cc1 | 4.8% |
| Cn1nc(C(=O)NCCN2CCOCC2)c2c1-c1ccccc1CC2 | 2.07% |
| Cc1c(Cl)cccc1NC(=O)C(=O)c1cn(CC(=O)N2CCOCC2)c2ccccc12 | -0.359% |
| CCn1c(CC(=O)Nc2ccccc2)nnc1SCC(=O)N1CCOCC1 | 1.1% |
| O=C(O)c1cc(S(=O)(=O)NC2CCCc3ccccc32)ccc1O (centres undefined) | -9.75% |
| Cc1cccc(NC(=O)c2csc(-c3cn(C)c4ncccc34)n2)c1 | 2.63% |
| COc1ccc(CCNc2ncnc3c2cnn3Cc2ccccc2)cc1OC | -18.7% |
| C[C@@H]1O[C@@H](OC2[C@H](Oc3cc(O)c4c(c3)OC(c3ccc(O)cc3)CC4=O)O[C@H](CO)[C@@H](O)[C@@H]2O)[C@H](O)[C@H](O)[C@H]1O (some centres undefined) | 0.6% |
| COc1nc(OC)nc(N2CCC(c3nc(C)cc(-c4ncc[nH]4)n3)CC2)n1 | -10.1% |
| CN(C)CCO[C@H]1CN(C(=O)c2cccnc2)[C@@H]2CCCO[C@H]12 | -13.9% |
| COc1ccc(-c2ccc(CCC(=O)NCc3ccccc3)o2)cc1 | 34.6% (active) |
| Nn1c(SCC(=O)Nc2ccccc2F)nnc1-c1n[nH]c2c1CCC2 | 41.7% (active) |
| COc1ccc(F)c([C@@H]2NC(=O)CC[C@H]2NCc2cccc(O)c2)c1 | -6.39% |
| CCc1ccc(C(=O)Cn2c(N3CCOCC3)nc3ccccc32)cc1 | -2.13% |
| COc1cccc(C(=O)NCc2ccc(-c3nc4cnccc4o3)cc2)c1 | 25.2% |
| CCS(=O)(=O)c1cccc(C(=O)Nc2c(C(N)=O)oc3ccccc23)c1 | 41.9% (active) |
| CCOc1ccccc1NC(=O)Cn1c(=O)n(-c2ncccc2C(=O)OC)c(=O)c2cccnc21 | -0.0478% |

| Structure (SMILES) | inhibition |
| --- | --- |
| COc1ccc(CCNC(=O)c2ccccc2OCc2ccc(F)cc2)cc1 | 16.7% |
| Cc1nn(-c2ccccc2)c2[nH]c(=O)c(C#N)c(-c3ccco3)c12 | -26.6% |
| CCOc1ncccc1C(=O)NNC(=O)c1cn(-c2ccccc2)nc1-c1ccccc1 | 2.51% |
| COc1cccc(NC(=O)c2nn(-c3ccc(F)cc3)c(OC)cc2=O)c1 | -0.739% |
| CSc1cccc(NC(=O)CCc2ccc3nc[nH]c3c2)c1 | -17.1% |
| CC(=O)N1CCN(c2cc(N3CCCCC3)nc(C)n2)CC1 | -36.6% |
| Cc1cc(=O)n(CC(=O)NCc2ccccc2Cl)c(N2CCCC2)n1 | -2.72% |
| CC(NC(=O)c1csc(C(=O)NC2CC2)n1)c1ccc(F)cc1 (centres undefined) | 7.32% |
| Cc1cc(-c2nnc(SCC(=O)Nc3ccc(Br)c(C)c3)n2N)n[nH]1 | 23.4% |
| COc1ccc(NS(=O)(=O)c2cc(NC(=O)CC(=O)c3ccc([N+](=O)[O-])cc3)ccc2C)cc1 | 39.9% (active) |
| C=C(NC(=O)/C(C)=C/C=C\CCCCCC(C)C)C(=O)N/C(=C/OC)C(=O)OC | -61.8% |
| CCOc1ccccc1NC(=O)Nc1cc(-c2nc3ccccc3o2)ccc1OC | 57.1% (active) |
| Cc1ccc(NC(=O)Cc2sc(Nc3ccc(C)cc3)nc2O)cc1 | 58.2% (active) |
| COc1cccc(NC(=O)Cn2c(C)cc(C)c2-c2nc(C(C)C)no2)c1 | -2.06% |
| O=C(Nc1cccc2ccccc12)N1CCN(Cc2ccc3c(c2)OCO3)CC1 | 41% (active) |
| O=C(Nc1nnc(-c2cccc([N+](=O)[O-])c2)o1)C1CCN(S(=O)(=O)c2ccc3c(c2)CCC3)CC1 | 73.8% (active) |
| COc1ccc(-c2cc(C(=O)N3CCCC3c3cc(C)on3)no2)cc1 (centres undefined) | 0.23% |
| Cc1nn2c(S(=O)(=O)NCc3ccccc3F)c(C)nc2s1 | 18.9% |
| O=c1[nH]c(-c2ccncc2)nc2c1CCN(Cc1cn[nH]c1-c1ccc(Cl)cc1)C2 | -0.0464% |
| CCCc1nc2sc3c(N4CCC(C)CC4)ncnc3c2c2c1CCC2 | -14.3% |
| COc1ccc(C2=Nc3ncnn3C2=NCc2ccc(F)cc2)cc1OC | -4% |
| Cc1oc(C2CCC2)nc1C(=O)NCCc1c[nH]c2ccccc12 | 7.03% |
| Cc1ccc(CNC(=O)CCNc2cc(C)nc3nc(-c4cccnc4)nn23)cc1 | 6.35% |

| Structure (SMILES) | inhibition |
| --- | --- |
| Cc1nc(-c2ccc(C)c(S(=O)(=O)NCc3ccccc3Cl)c2)cs1 | 28% |
| CCn1c(=O)c(CCC(=O)N2CCN(c3ccccc3)CC2)nc2c(C)nn(-c3ccccc3)c21 | 5.12% |
| Cc1sc(NC(=O)c2ccccn2)nc1-c1ccc2c(c1)CCN2C(=O)C(C)C | -11.3% |
| O=C(C1CCN(S(=O)(=O)c2ccc(Cl)cc2)CC1)N1CC[C@@]2(O)CCCC[C@H]2C1 | -1.48% |
| Cc1ccc(CN2CCC(N3CCN(C(=O)c4c(C)nn(C)c4C)CC3=O)CC2)cc1 | 2.05% |
| COc1ccc(-c2noc(-c3ccc(N(C)Cc4ccco4)nn3)n2)cc1 | 30.7% (active) |
| Cc1noc(C)c1COc1cccc(C(=O)NC(C)c2cc3ccccc3o2)c1 (centres undefined) | 1.56% |
| Cc1nc(SCC#N)c2oc3ccccc3c2n1 | 60.3% (active) |
| CCOc1nc(-c2ccc(Cl)cc2Cl)nc2ccccc12 | 9.99% |
| Cc1ccnc(Nc2nc(-c3ccccc3)c3cc(Cl)ccc3n2)n1 | 91.1% (active) |
| CCn1c(SCc2cccc(C)c2)nnc1-c1cnccn1 | 10.7% |
| CN(C)C(CNC(=O)c1ccccc1Br)Cc1ccccc1 (centres undefined) | 14.4% |
| O=C1NC(c2ccccc2)=N/C1=C/c1ccc(F)cc1 | 39.9% (active) |
| CC1(C(=O)NCc2cccc(Cl)c2)Oc2cccnc2NC1=O (centres undefined) | -7.83% |
| Cc1cc(C)n(Cc2c(C(=O)NCc3ccc(F)cc3)noc2C)n1 | -5.62% |
| CC(NC(=O)c1ccc2c(c1)OCCO2)c1ccc2c(c1)OCCCO2 (centres undefined) | -21.9% |
| O=C(Cc1c[nH]c2ccccc12)N1CCc2cc(-c3ccno3)ccc21 | -26.7% |
| COc1cc(C2CC(=O)c3cnc(N4CCc5ccccc5C4)nc3C2)cc(OC)c1OC (centres undefined) | 7.46% |
| O=C(Nc1ccc(Cl)cc1F)c1cc(-c2ccccn2)n[nH]1 | 83.2% (active) |
| COc1ccc(Cl)cc1NC(C)c1nc2sc(C)c(C)c2c(=O)[nH]1 (centres undefined) | -21.9% |
| COc1cc(OC)cc(C(=O)Nc2cccc(CCc3nc4ccc(C)cc4[nH]3)c2)c1 | 30.4% (active) |
| CC1=C(C(=O)Nc2ccccc2)C(c2cccs2)n2ncnc2N1 (centres undefined) | -10.9% |
| CC(C)C(=O)Oc1cn(CCCN2CCCC2=O)c2nc(C(C)C)n3c4ccccc4nc3c12 | -84.6% |

| Structure (SMILES) | inhibition |
| --- | --- |
| COc1ccc(OCC(=O)Nc2noc(-c3ccccc3)n2)cc1 | 23.8% |
| Cc1ccc(NC(=O)NCc2nnnn2-c2ccccc2)cc1C | -3.49% |
| CC(=O)Nc1ccc(-n2cnc(C(=O)N3CCN(c4ccc(C)cc4)CC3)c2)nc1 | 13.8% |
| CC(CCc1ccccc1)NC(=O)COC(=O)c1ccc2[nH]c3c(c2c1)CCCC3 (centres undefined) | 15.2% |
| O=C(c1cnn(-c2ccc(Cl)cc2)n1)c1cccs1 | 29.5% |
| O=C(CCCC1=NS(=O)(=O)c2ccccc2N1)Nc1ccc(C(=O)O)cc1 | 25.1% |
| COc1ccc(CC(=O)Nc2ccc3c(c2)CN(C(=O)c2ccco2)CC3)cc1 | 46.1% (active) |
| Cc1cc(Nc2ccc(C(=O)NCC(C)C)cc2)n2nc(-c3cccnc3)nc2n1 | -7.54% |
| COCCN1C[C@@]23CN(C(=O)NCc4ccccc4)C[C@@H](C[C@@H]2S1(=O)=O)O3 | 12.1% |
| O=C(NCc1cccnc1)[C@@H]1CC[C@@H]2[C@@H](CCN2c2ncc(F)cn2)O1 | -63.6% |
| C[C@]12C(=O)N(c3cccc(C(=O)NCCN4CCOCC4)c3)C(=O)N1CCc1c2[nH]c2ccccc12 | -24.6% |
| N#Cc1ccccc1OCC(=O)Nc1ccc(-c2cn3ccsc3n2)cc1 | 46.9% (active) |
| CSc1ncnc2c1sc1nc(-c3ccccc3)c3c(c12)CC(C)(C)OC3 | 3.2% |
| O=C(Cn1cccc1C(=O)c1ccccc1)NC1CCN(Cc2ccccc2)CC1 | -2.81% |
| COc1ccc(NC(=O)c2cc(CN3CCOCC3)on2)cc1 | -3.06% |
| O=C(CSc1ncnc2nc[nH]c12)NC1CCCCC1 | -12.5% |
| O=C(O)COCC(=O)Nc1scc2c1c(=O)oc1ccccc12 | 15.1% |
| COc1c(O)c2c3c(c1O)C(=O)[C@@]1(O)C(=C3C(C)=CC2=O)O[C@@H](C)C1(C)C | 37.6% (active) |
| O=C(C1CC1)N1CCc2cc(S(=O)(=O)NCCCN3CCN(Cc4ccccc4)CC3)ccc21 | -6.1% |
| CC(C)CCNC(=O)C1(C)Cn2c(cc3ccccc32)C(=O)N1Cc1ccccc1F (centres undefined) | -0.678% |
